According to PubChem BioAssay AID1159580 (chemical genetic matrix, 2015):
About 2,000 (36%) of roughly 5,500 compounds were called active. Another 18% or so got no clear call; they are omitted. The list shows a part of the results. A number with no mark means an inactive call. Cut-off read from the data, not from the text of the source: active = normalized growth mostly below about 0.91 (no sharp cut-off); inconclusive = no clear call, values can overlap the other calls; inactive = mostly above about 0.92.

Test: chemical genetic growth profiling, strain panel (AID 1159580);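 note: tested at 20 µM; growth read once vehicle control cultures reached saturation at 30 °C; 1 = growth at the plate median or of vehicle wells; lower values mean less growth of the strain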
Conditions: S. cerevisiae deletion strains, growth OD
[1] = locus YAL013W, strain DEP1, hits give low values
[2] = locus YBR229C, strain ROT2, hits give low values
[3] = locus YCL061C, strain MRC1, hits give low values
[4] = locus YDL101C, strain DUN1, hits give low values
[5] = locus YDR150W, strain NUM1, hits give low values
[6] = locus YEL061C, strain CIN8, hits give low values
[7] = locus YGR078C, strain PAC10, hits give low values
[8] = locus YHR030C, strain SLT2, hits give low values
[9] = locus YHR087W, strain rtc3, hits give low values
[10] = locus YJR043C, strain POL32, hits give low values
[11] = locus YJR075W, strain HOC1, hits give low values
[12] = locus YLR039C, strain RIC1, hits give low values
[13] = locus YLR058C, strain SHM2 (second series), hits give low values
[14] = locus YLR085C, strain ARP6, hits give low values
[15] = locus YLR262C, strain YPT6, hits give low values
[16] = locus YML094W, strain GIM5, hits give low values
[17] = locus YMR219W, strain ESC1, hits give low values
[18] = locus YMR263W, strain SAP30, hits give low values
[19] = locus YNL153C, strain GIM3, hits give low values
[20] = locus YNL298W, strain CLA4 (second series), hits give low values
[21] = locus YNL322C, strain KRE1, hits give low values
[22] = locus YNR030W, strain Alg12, hits give low values
[23] = locus YOL006C, strain TOP1, hits give low values
[24] = locus YPL055C, strain LGE1, hits give low values
[25] = locus YPL241C, strain CIN2, hits give low values
[26] = locus YPR135W, strain CTF4, hits give low values

Compound: O=S(=O)(NCc1ccc2c(c1)OCO2)c1ccc(F)c(Cl)c1
- normalized growth [1]: 0.98
- normalized growth [2]: 0.94
- normalized growth [3]: 0.977
- normalized growth [4]: 0.925
- normalized growth [5]: 0.913
- normalized growth [6]: 0.965
- normalized growth [7]: 0.96
- normalized growth [8]: 0.779
- normalized growth [9]: 0.948
- normalized growth [10]: 0.968
- normalized growth [11]: 0.937
- normalized growth [12]: 0.757 (active)
- normalized growth [13]: 0.951
- normalized growth [14]: 0.991
- normalized growth [15]: 0.683 (active)
- normalized growth [16]: 1
- normalized growth [17]: 0.962
- normalized growth [18]: 0.965
- normalized growth (locus YNL128W, strain TEP1, hits give low values): 0.957
- normalized growth [19]: 0.971
- normalized growth [20]: 0.943
- normalized growth [21]: 0.967
- normalized growth [22]: 0.954
- normalized growth [23]: 0.843
- normalized growth [24]: 0.995
- normalized growth [25]: 0.998
- normalized growth [26]: 0.784

Compound: O=S(=O)(NCC1CC1)c1ccc(F)c(Cl)c1
- normalized growth [1]: 1
- normalized growth [2]: 1
- normalized growth [3]: 0.999
- normalized growth [4]: 0.994
- normalized growth (locus YDL134C, strain PPH21, hits give low values): 1.01
- normalized growth [5]: 0.945
- normalized growth [6]: 1
- normalized growth [7]: 1
- normalized growth [8]: 0.969
- normalized growth [9]: 1.02
- normalized growth [10]: 0.997
- normalized growth [11]: 1.01
- normalized growth [12]: 1.06
- normalized growth [13]: 1
- normalized growth [14]: 1
- normalized growth [15]: 1
- normalized growth [16]: 1.01
- normalized growth [17]: 1
- normalized growth [18]: 1
- normalized growth [19]: 1
- normalized growth [20]: 1.03
- normalized growth [21]: 0.995
- normalized growth [22]: 0.996
- normalized growth [23]: 1.05
- normalized growth [24]: 1.02
- normalized growth [25]: 0.99
- normalized growth [26]: 1.02

Compound: CC(C)(C)C1=C(C#N)C(c2c(Cl)cccc2Cl)C(C#N)=C(N)O1 (stereo not given)
- normalized growth (locus YAR019C, strain CDC15, hits give low values): 0.987
- normalized growth (locus YBL105C, strain PKC1, hits give low values): 0.99
- normalized growth (locus YBR135W, strain CKS1, hits give low values): 0.992
- normalized growth (locus YBR136W, strain MEC1, hits give low values): 0.989
- normalized growth (locus YBR160W, strain CDC28, hits give low values): 0.996
- normalized growth (locus YDL017W, strain CDC7, hits give low values): 0.99
- normalized growth (locus YDL028C, strain MPS1, hits give low values): 0.997
- normalized growth [4]: 0.979
- normalized growth (locus YDL108W, strain KIN28, hits give low values): 0.992
- normalized growth (locus YDL132W, strain cdc53, hits give low values): 0.978
- normalized growth (locus YDL214C, strain PRR2, hits give low values): 0.987
- normalized growth (locus YDR052C, strain DBF4, hits give low values): 0.997
- normalized growth (locus YDR054C, strain cdc34, hits give low values): 0.976
- normalized growth (locus YDR226W, strain ADK1, hits give low values): 0.979
- normalized growth (locus YDR477W, strain SNF1, hits give low values): 0.995
- normalized growth (locus YER123W, strain YCK3, hits give low values): 0.996
- normalized growth (locus YER133W, strain GLC7, hits give low values): 0.984
- normalized growth (locus YFL009W, strain cdc4, hits give low values): 0.98
- normalized growth (locus YFL029C, strain CAK1, hits give low values): 0.983
- normalized growth (locus YFR003C, strain YPI1, hits give low values): 0.992
- normalized growth (locus YFR019W, strain FAB1, hits give low values): 1
- normalized growth (locus YFR028C, strain CDC14, hits give low values): 0.978
- normalized growth (locus YGR040W, strain KSS1, hits give low values): 0.991
- normalized growth (locus YGR052W, strain FMP48, hits give low values): 1.01
- normalized growth (locus YGR092W, strain DBF2, hits give low values): 0.98
- normalized growth [8]: 0.983
- normalized growth (locus YHR079C, strain IRE1, hits give low values): 0.891
- normalized growth (locus YHR082C, strain KSP1, hits give low values): 1.09
- normalized growth (locus YHR205W, strain SCH9, hits give low values): 0.913
- normalized growth (locus YIL147C, strain SLN1, hits give low values): 0.993
- normalized growth (locus YJL095W, strain BCK1, hits give low values): 0.894
- normalized growth (locus YJL128C, strain PBS2, hits give low values): 0.925
- normalized growth (locus YJL157C, strain FAR1, hits give low values): 1.01
- normalized growth (locus YJR016C, strain ILV3, hits give low values): 0.984
- normalized growth (locus YJR066W, strain TOR1 (second series), hits give low values): 0.983
- normalized growth (locus YJR066W, strain TOR1, hits give low values): 1.1
- normalized growth (locus YKL048C, strain ELM1, hits give low values): 0.922
- normalized growth (locus YKL067W, strain YNK1, hits give low values): 0.988
- normalized growth (locus YKL101W, strain HSL1, hits give low values): 0.961
- normalized growth (locus YKL193C, strain SDS22, hits give low values): 0.989
- normalized growth (locus YKL203C, strain TOR2, hits give low values): 1.07
- normalized growth (locus YLR113W, strain HOG1, hits give low values): 0.885
- normalized growth (locus YLR133W, strain CKI1, hits give low values): 1.02
- normalized growth (locus YLR403W, strain SFP1, hits give low values): 0.944
- normalized growth (locus YML070W, strain DAK1, hits give low values): 0.992
- normalized growth (locus YMR001C, strain CDC5, hits give low values): 0.995
- normalized growth (locus YMR205C, strain PFK2 (second series), hits give low values): 0.993
- normalized growth (locus YMR277W, strain FCP1, hits give low values): 0.997
- normalized growth (locus YNL006W, strain LST8, hits give low values): 0.975
- normalized growth (locus YNL020C, strain ARK1, hits give low values): 1
- normalized growth (locus YNL161W, strain CBK1, hits give low values): 0.982
- normalized growth (locus YNL183C, strain NPR1, hits give low values): 1.06
- normalized growth (locus YNL207W, strain RIO2, hits give low values): 0.986
- normalized growth (locus YNL222W, strain SSU72, hits give low values): 0.989
- normalized growth (locus YNL307C, strain MCK1 (second series), hits give low values): 1
- normalized growth (locus YOL078W, strain AVO1, hits give low values): 0.994
- normalized growth (locus YOL136C, strain PFK27, hits give low values): 1
- normalized growth (locus YOR061W, strain CKA2, hits give low values): 1.01
- normalized growth (locus YOR119C, strain RIO1, hits give low values): 1.04
- normalized growth (locus YOR231W, strain MKK1, hits give low values): 1.02
- normalized growth (locus YOR329C, strain SCD5, hits give low values): 0.993
- normalized growth (locus YPL031C, strain PHO85, hits give low values): 0.992
- normalized growth (locus YPL153C, strain RAD53, hits give low values): 1
- normalized growth (locus YPL204W, strain HRR25, hits give low values): 1
- normalized growth (locus YPL209C, strain IPL1, hits give low values): 0.993
- normalized growth (locus YPL256C, strain CLN2, hits give low values): 0.94
- normalized growth (locus YPR025C, strain CCL1, hits give low values): 0.992
- normalized growth (locus YPR106W, strain ISR1, hits give low values): 0.981
- normalized growth (locus YPR111W, strain DBF20, hits give low values): 0.966
- normalized growth (strain NNK1, hits give low values): 0.963
- normalized growth (strain TSCII, hits give low values): 0.991
